# Bioassay records deposited in PubChem BioAssay by National Center for Advancing Translational Sciences (NCATS).
# In the library only some 12% were active in any assay of this set; here they are far more common.
# HP1b chromo inh: blocks HP1-beta chromodomain binding to methylated histone tails; AlphaScreen HP1-beta / biotin-H3K9me3 peptide binding; Potency, µM (series often up to 114 µM), hits mostly inhibitors; 390,000 compounds, 0.56% hits; AID 540317; note: nearly all actives have a fitted effect of over 70% in size
#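 AlphaScreen: HP1-beta (50 nM) preformed 30 min with biotin-H3(1-18)K9me3 peptide (50 nM) in PBS pH 7.4, 0.01% Tween-20. Compound added for 30 min at RT, then streptavidin donor/nickel chelate acceptor beads (10 ug/mL) for 30 min.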
# BAZ2B inh: blocks human BAZ2B; AID 504333; Q9UIF8; Potency, µM (top dose mostly 114 µM), actives largely listed as inhibitors; 360,000 compounds, 4.4% hits; AlphaScreen BAZ2B-H3K14Ac peptide displacement; note: nearly all actives have a fitted effect of over 60% in size
#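 AlphaScreen displacement: compounds (up to 110uM) incubated 30 min at room temperature with a preformed 50 nM BAZ2B/50 nM biotinylated H3K14Ac peptide complex in PBS pH 7.4 with Tween-20. Donor and acceptor beads at 10 ug/mL final added, 20 min light-protected before reading.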
# TDP1 block: TDP1 (human) enzyme inhibition | Q9NUW8 | recombinant TDP1, AlphaScreen DNA substrate cleavage | Potency, µM (doses to about 130 µM), usual class: inhibitors | 350,000 compounds, 0.28% hits | AID 485290; note: nearly all actives have a fitted effect of over 40% in size
#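 Recombinant human Tdp1 (E. coli-expressed, 1 nM final) preincubated with compounds 15 min at room temperature, then 5'-biotin/3'-phosphotyrosine-FITC DNA substrate (15 nM final) added for 5 min. AlphaScreen beads (10 ug/ml final) added 10 min; cleavage lowers signal.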
# JMJD2A Tudor inh: inhibitors of human JMJD2A Tudor domain. 390,000 compounds, 4.4% hits. O75164. Potency, µM (series often up to 114 µM), most hits filed as inhibitors. AID 504339. AlphaScreen JMJD2A-Tudor / H3K4me3 peptide binding; note: nearly all actives have a fitted effect of over 50% in size
# G9a inh: G9a (human) methyltransferase inhibition. Q96KQ7. G9a H3K9 monomethylation, AlphaScreen, 2 h. Potency, µM (top dose mostly 102 µM), hits mostly inhibitors. 350,000 compounds, 8.8% hits; note: nearly all actives have a fitted effect of over 75% in size
#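 Step 1: enzyme (final 20 nM) with compound, 15 min RT. Step 2: substrate peptide 500 nM and SAM 20 uM, 2 h RT. Step 3: anti-H3K9me1 antibody and AlphaScreen beads, 10 min, then plate read.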
# Sfp inh: Sfp phosphopantetheinyl transferase inhibition. Biochemical Sfp PPTase activity, qHTS. Potency, µM, most hits filed as inhibitors. 310,000 compounds, 3.5% hits. AID 1490;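 note: the enzyme is Sfp with the accession as filed and its product quenches rhodamine fluorescence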
#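 With Hepes-Na pH 7.6 buffer containing 10 mM MgCl2, Sfp (15 nM) modified BHQ-2-YbbR (12.5 uM) using rhodamine-CoA (5 uM). Two reads 30 minutes apart at 525/598 nm yielded each well's rate.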
# Hits are given with their value; 0 = inactive; ? = inconclusive; - = no result given; [ ] = another dose, or the depositor's remark. Calls come from the whole dose curve; as a rule, active = well fitted curve in the direction sought with a large enough effect; inconclusive = small, poorly fitted or top-dose-only effect, or another doubt; inactive = no such curve, though single readings can be large; an effect the other way counts as inactive or inconclusive.
SMILES,HP1b chromo inh,BAZ2B inh,TDP1 block,JMJD2A Tudor inh,G9a inh,Sfp inh
CCOCC(=O)Nc1ccc(S(=O)(=O)NCC2CCCO2)cc1 (centres undefined),0,0,-,0,-,0
Cc1ccc(C(=O)NCC(c2ccc3c(c2)OCO3)N2CCOCC2)cc1C (centres undefined),0,0,0,0,0,-
CCOC(=O)C1=CC(=O)CC(C)(C)O1,0,-,-,0,-,-
CCOC(=O)c1c(C)[nH]c(-c2csc(N)n2)c1C,?,?,0,?,28µM,35µM
Cc1cccc(C2(c3cccc(C)c3)CC2C(=O)NCC2CCCO2)c1 (centres undefined),0,0,0,79.4µM,0,0
O=C(NCSc1ccnc(SCNC(=O)c2ccc(F)cc2)n1)c1ccc(F)cc1,0,0,0,0,2.82µM,8.91µM
Fc1ccc(Nc2ccnc(-c3ccoc3)n2)cc1,-,-,-,-,0[0.501 µM],?
Oc1c(C(c2ccccn2)N2CCC(Cc3ccccc3)CC2)cc(Cl)c2cccnc12 (centres undefined),?,50µM,0,50µM,3.5µM,?
C#CCOCCOCCOCCNc1nc(N2CCN(C(=O)[C@H](CCCCN)n3cc(C(N)[C@H](C)CC)nn3)CC2)nc(N2CCN(C(=O)[C@H](CCC(=O)O)n3cc(C(N)[C@H](C)CC)nn3)CC2)n1 (some centres undefined),0,79µM,0,50µM,?,?
CC(C)[C@@H]1NC(=O)c2cc([N+](=O)[O-])cc(I)c2NCCCC[C@@H](C(=O)NC(CC(=O)O)C(N)=O)NC(=O)[C@H](CO)NC1=O (some centres undefined),-,50µM,-,-,45µM,0
COc1ccc(OC)c(-n2c(C)cc(/C=C3\C(=N)N4N=C(CC(=O)N5CCOCC5)SC4=NC3=O)c2C)c1,0,0,0,0,?,0
COc1ccc(C(=O)CCN2CCN(c3ccc(OC)cc3)CC2)cc1,0,?,-,0,39.8µM,0
CCCCc1nc2sc3c(=O)[nH]cnc3c2c2c1CCCC2,0,0,0,0,-,0
OC(COc1cccc2ccccc12)CN1CCN(c2ccc(Cl)cc2)CC1 (centres undefined),0,?,0,?,45µM,0
CN(C)c1ccc(/C=N/n2c(-c3cccnc3)n[nH]c2=S)cc1,0,?,0,5µM,3.2µM,0
CC(C)NC(=O)N1CCC2(CC1)CCN(C(=O)c1cnccn1)CC2,-,-,-,-,0[12.7 µM],0
CC(=O)N1CCN(c2ccccc2NC(=O)COc2cc(C)cc(C)c2)CC1,0,0,0,50µM,0,0
Cc1cc(C)n(CCc2nc(-c3ccco3)cs2)n1,?,50µM,-,50µM,3.5µM,8.9µM
CCn1c(-c2cc(OC)c(OC)c(OC)c2)n[nH]c1=S,0,0,0,7.94µM,?,0
COc1ccc2oc(=O)c(C(=O)NCc3ccccc3)cc2c1,0,0,-,0,0,0
Cc1cccc(C)c1-n1c(C)cc(/C=N/NC(N)=S)c1C,0,45µM,0,50µM,50µM,?
COc1cc(S(=O)(=O)N(Cc2cccnc2)Cc2cccc(OC)c2OC)ccc1-n1cnnn1,0,79µM,0,0,18µM,0
O=c1ccc(=O)n(-c2ccccc2)[nH]1,?,0,0,79µM,14µM,50µM
CCOc1ccc(/C=C2\NC(=S)NC2=O)cc1,0,0,0,0[11.4 µM],45µM,0
O=c1c2ccccc2n(Cc2cccc(F)c2)c(=O)n1Cc1ccccc1Cl,0,0,0,0,0,-
SMILES,HP1b chromo inh,BAZ2B inh,TDP1 block,JMJD2A Tudor inh,G9a inh,Sfp inh
CC(=O)c1ccc2c(c1)CCN2,0,-,-,0,-,-
COc1ccc(CC(=O)NCc2nc3cccnc3n2Cc2ccccc2)cc1,0,0,0,0,0,-
C=CCNc1nc(C(=O)OCC(=O)Nc2cccc(SC)c2)cs1,0,79µM,0,?,56µM,-
c1ccc2c(c1)nc(N1CCCCCC1)c1ccccc12,0,0,-,18µM,0,0
CC(C)(C)C(=O)C1=C(O)C(=O)N(Cc2ccccc2)C1c1ccccc1F (centres undefined),0,0,-,0,0[0.501 µM],0
Cc1ccc(Nc2ncccc2C(N)=O)cc1,0,0,0,0,0,0
S=C(Nc1ccccc1)Nc1nc2ccccc2n1CCOc1ccccc1,0,6.31µM,0,44.7µM,0,0
COc1ccc(C(=O)OCCN2CCCCC2)cc1,0,0,0,0,0,0
COc1ccc(NC(=O)c2ccc(CN3C(=O)CCn4nc(C)cc43)cc2)c(OC)c1,0,0,0,0,?,-
COC(=O)c1ccccc1NC(=O)Nc1c(C)n(C)n(-c2ccccc2)c1=O,0,0,0,0,0,0
CC(C)=N/N=C(\N)SCc1ccccc1,0,79.4µM,0,0,7.94µM,0
Cc1ccccc1CNCCSc1nnnn1C,0,0,0,0,0,-
COc1ccc(N2CCN(C(=O)c3ccc4ccccc4n3)CC2)cc1,0,0,0,0,71µM,0
COc1ccc(N2CCN(C(=O)/C=C/c3ccco3)CC2)cc1,0,0,0,0,32µM,0
Cc1ccc(OCCn2c(CNc3cccc(C)c3)nc3ccccc32)cc1,0,?,0,?,0,-
O=C1c2cccnc2C(Nc2cccc(F)c2)N1Cc1ccco1 (centres undefined),0,0,0,0,25.1µM,0
CCOc1ccccc1NC(C)C(=O)NC(=O)NC1CCCCC1 (centres undefined),0,0,0,?,?,-
Clc1ccc(CN2CCCCCC2)cc1,?,?,-,1.8µM,13µM,0
Cc1cc(/C=C2/C(=O)N(C)C(=S)N2C)c(C)n1C1CC1,0,?,0,?,79µM,0
Cc1nnc(N/N=C/c2c(Cl)cccc2Cl)n1N,0,50.1µM,0,0,0,?
COc1cc(-c2cc(=O)c3c(O)c(OC)c(OC)c(O)c3o2)ccc1O,0,?,0,0,0[12.7 µM],5µM
Cc1ccc(S(=O)(=O)n2cnc3cc([N+](=O)[O-])ccc32)cc1C,0,?,0,0,0[12.7 µM],0
O=C(c1c(F)c(F)c(F)c(F)c1F)N1CCc2ccccc21,0,-,-,56.2µM,-,-
Cc1ccc(NC2CCCN(C(=O)c3ccoc3)C2)cc1C (centres undefined),0,?,0,0,79µM,0
COc1ccccc1NC(=O)C(C)Sc1nc(-c2ccccc2)cn1N (centres undefined),0,?,0,0,0[12.7 µM],-
CCOC(=O)c1sc(NC(=O)c2ccco2)c(C#N)c1C,0,0,0,0,45µM,0
O=C(CSc1ncn[nH]1)c1ccc(OC(F)F)cc1,0,0,0,0,25µM,0
CCN1CCN(c2oc(/C=C/c3ccccc3OC)nc2C#N)CC1,0,0,0,0,0,-
